# Data taken from PubChem BioAssay AID624300 (Southern Research Specialized Biocontainment Screening …, 2012).
# About 360 (15%) of roughly 2,400 compounds were called active. Only a sample is shown. Measured potencies and affinities stand elsewhere. Values without a mark were called inactive.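 Rule for the calls: active = viability falls under 70% at one or more tested concentrations, taken as toxicity; inactive = viability stays over 70% at every dose.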
# Test: viability loss in HeLa cells – cytotoxicity control for MgcRacGAP inhibitor project, dose response (AID 624300);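 note: 100% = median of untreated control wells on the same plate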
# Settings: CellTiter-Glo luminescence, 24 h; series mostly up to 100 µM; viability: at the top concentration
row,Compound,viability
1,Cc1cc(-c2n[nH]c(=S)n2/N=C/c2cccc(O)c2)n[nH]1,97.6%
2,COc1ccc(NC2CCCN(C(=O)c3cccc(N4CCNC4=O)c3)C2)cc1 (stereo not given),91.8%
3,COc1cccc(Oc2cn[nH]c2-c2ccc(O)cc2O)c1,96.4%
4,COc1ccc(Oc2c(-c3ccc(O)cc3O)n[nH]c2C)cc1,97.1%
5,CC1=NN(C(N)=S)C(=O)C1N=Nc1ccc(O)cc1 (stereo not given),89.7%
6,O=C(O)c1ccc2c(c1)[C@@H]1C=CC[C@@H]1[C@H](c1ccccn1)N2,101%
7,CCN(CC)c1ccc(NC(=O)CNCc2ccccc2Cl)c(C)c1,89.4%
8,COc1ccc(CNc2ncc(-c3ccccc3)n2C)c(OC)c1OC,95.8%
9,COc1ccc(CNc2ncc(-c3ccc(F)cc3)n2C)cc1OC,96.8%
10,CCN1C(=O)c2ccc(C(=O)Nc3ccc(O)cc3C)cc2C1=O,103%
11,CCn1nc(CC(C)C)cc1C(=O)N1CCCC(Nc2ccc(OC)cc2)C1 (stereo not given),102%
12,CC(C)NCC(=O)Nc1c2c(nc3ccccc13)CCC2,111%
13,CN1CCc2c1nc1ccccc1c2NC(=O)CN1CCCC1,102%
14,Cc1sc2c3ccsc3ccc2[n+]1C,96.4%
15,CC(C)(C)N(Cc1ccc2c(c1)OCO2)C(=O)/C=C\S(=O)c1ccccc1 (stereo not given),99.4% [at 25 µM]
16,COc1ccc(C2NC(=O)C(C#N)=C(S)N2c2cccc(C)c2)cc1OC (stereo not given),95.3%
17,CN(C)CCO/N=C(\c1ccc(Br)cc1)c1cccnc1,94.7%
18,COC(=O)c1ccc(NCc2c(O)ccc(O)c2Br)cc1Cl,93.9%
19,COC(=O)c1ccc(C(=O)OCCCc2nc3ccc(N)cc3[nH]2)cc1,107%
20,CCOC(=O)c1[nH]c2ccccc2c1NC(=S)Nc1cccc(C)c1C,91.2%
21,Cc1ccc(-c2n[nH]c(=S)n2/N=C/c2ccc(C(=O)O)cc2)cc1,94.9%
22,COc1ccc2cc(OCC(=O)NNC(=O)Nc3ccc(F)cc3)ccc2c1,105%
23,Oc1ccc(CCc2ccccn2)cc1,108%
24,CC(=O)NC(Cc1ccccc1)C(=O)Oc1ccc2ccccc2c1 (stereo not given),88.7%
25,CN1C(=O)/C(=C/C=C2/CCCN2C)N(C)C1=S,99.4%

row,Compound,viability
1,Oc1ccc(Nc2ncnc3ccccc23)cc1,97.4%
2,Cc1nc(Nc2ccc(O)cc2)c2c3c(sc2n1)CCCC3,90.5%
3,Cc1cccc(Nc2c(-c3ccc(O)cc3)nc3ncccn23)c1,97.8%
4,COc1ccc(/C=N/N2CCN(C)CC2)cc1O,110%
5,O=c1nc2s/c(=C\c3ccc(-c4ccccc4[N+](=O)[O-])o3)c(=O)n2nc1-c1ccccc1,105%
6,CC1=NOC(=O)/C1=C\c1ccc(-c2ccc(Cl)c(C(=O)O)c2)o1,104%
7,C=CCn1c(SCC(=O)Nc2ccc(N(C)C)cc2)nnc1-c1cccc(C)c1,102%
8,COc1ccc(NC2CCCN(C(=O)CCC3=NNC(=O)CC3)C2)cc1 (stereo not given),99.2%
9,COc1ccc(N2CCN(S(=O)(=O)c3c(C)nc4scc(C)n4c3=O)CC2)cc1,93.2%
10,N/N=C(\Cc1cscn1)c1ccc(O)cc1O,99.1%
11,O=C(CN1CCN(c2ccc(O)cc2)CC1)Nc1ccc2c(c1)OCCCO2,104%
12,Nc1nc2c(s1)CCc1ccccc1-2,93.6%
13,COc1ccc2c(C)cc3n[nH]c(=S)n3c2c1,110%
14,NNc1ccc([N+](=O)[O-])c2[nH][nH]c(=O)c12,98.7%
15,Oc1ccc(C=NNc2nc3ccccc3s2)c(O)c1,90.4%
16,Cc1nc2ccccc2nc1N/N=C/c1ccc(O)cc1,90.5%
17,COc1ccc(-c2cnnc(N/N=C/c3ccc(O)c(O)c3)n2)cc1,95.8%
18,CCN(CC)c1ccc(/C=N/Nc2nc(C)cc(C)n2)c(O)c1,101%
19,COc1cc(/C=N/Nc2cc(C)nc(NS(=O)(=O)c3ccccc3)n2)ccc1O,102%
20,CN(C)c1ccc(/C=N\Nc2ccccn2)cc1,98.6%
21,COc1ccc(NCc2ccsc2)cc1,112%
22,COc1ccc(NC2CCCN(C(=O)CN3CCOC3=O)C2)cc1 (stereo not given),99.7%
23,CC1(C)CC(=O)C(C=Nc2ccc(N)cc2)=C(O)C1,107%
24,COc1cc(/C=C/C(=O)OCC(=O)N2CC3(C)CC2CC(C)(C)C3)ccc1O (stereo not given),96%
25,Cn1c(=O)c2[nH]c(=S)n(Cc3ccccc3)c2n(C)c1=O,92.9%

row,Compound,viability
1,Cn1c(=O)[nH]c(=O)c2c1[nH]c(=S)n2CCCc1ccccc1,101%
2,CN(C)c1ccc(NC(=S)NCC2CCCO2)cc1 (stereo not given),109%
3,Cc1sc2ccc3sccc3c2[n+]1C,94.5%
4,Cc1cc(N(C)C)ccc1N=Nc1ccc(N)cc1,96.7%
5,O=C(CN1CCN(c2ncccn2)CC1)N1CCCC1,102%
6,CCn1c(SCC(=O)Nc2ccc(N(C)C)cc2)nnc1-c1cccc(C)c1,98.4%
7,CC(C)c1nc(SCC(=O)Nc2ccc(N(C)C)cc2)c2ccccc2n1,101%
8,Cc1ccccc1SCC(=O)OCC(=O)Nc1ccc(N(C)C)cc1,107%
9,Cc1nc2ccc(C(=O)Nc3ccc(N(C)C)cc3)cc2s1,105%
10,COc1cc(/C=N/NC(=O)CNc2n[nH]c(=O)[nH]c2=O)ccc1O,96.4%
11,CSc1ccc(CN2CCC(N3CC(C)OC(C)C3)CC2)cc1 (stereo not given),86.2%
12,C=CCn1c(SCC(=O)c2ccc(O)c(O)c2)nnc1-c1cccc(OC)c1,100%
13,CCn1c(CSc2nc3ccccc3s2)nnc1SCC(=O)c1ccc(O)c(O)c1,90%
14,CN(C)c1ccc(NS(=O)(=O)c2ccc(Cl)cc2)cc1,90.5%
15,CS(=O)(=O)N1CCN(C2C3CC4CC(C3)CC2C4)CC1 (stereo not given),93.4%
16,COc1cc(/C=N/NC(=O)c2ccc(-n3cccc3)cc2)ccc1O,106%
17,O=C(N/N=C/c1ccc(O)cc1)c1cccc(C(F)(F)F)c1,90%
18,Fc1ccc(CN2CCN(C(c3ccccc3)c3ccccc3)CC2)cc1,102%
19,COc1cc(/C=N\NC(=O)c2ccc(Cn3nc([N+](=O)[O-])c(Cl)c3C)o2)ccc1O,92.3%
20,O=C(O)c1cc(N2C(=O)C=CC2=O)cc(N2C(=O)C=CC2=O)c1,107%
21,Oc1ccc2c(ccc3[nH]cnc32)c1,110%
22,Nc1ccc2[nH]c(=S)[nH]c2c1,96.2%
23,Cc1ccc(Nc2n[nH]c(=S)s2)cc1,94.3%
24,COc1ccc(N2CCN(c3ccc(C(N)=O)cc3[N+](=O)[O-])CC2)cc1,95.6%
25,Cc1sc2ncnc(N(C)CCc3ccccn3)c2c1C,95%
